Source: PubChem
FLuc inh: Firefly luciferase inhibition profiling of diverse chemical library using quantitative high-throughput screening | Luciferin 4-monooxygenase (Photinus pyralis), P08659 | purified P. pyralis luciferase, luminescence, biochemical | Potency, µM (doses to about 115 µM), most hits filed as inhibitors | 76,000 compounds, 2.5% hits | AID 1347043, 2019; also: % is scaled to controls: 0 for no effect and ±100 for the full control effect; nearly all actives have a fitted effect of over 65% in size
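Cell-free enzyme assay, 10nM P. pyralis luciferase, luciferin and ATP each at 10uM. Inhibition profiled over a 6-point titration, read as luminescence.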
NPR1 antag: Natriuretic polypeptide receptor (hNpr1) antagonism - Primary qHTS; HEK293 hNpr1 GloSensor cGMP, ANP-stimulated luminescence; Potency, µM (titrated, usually from 46.3 µM), inactives show top-dose activity change, negative = inhibition, most hits filed as inhibitors; 76,000 compounds, 1.6% hits; AID 1347048, 2019; calls by dose curve; also: % is scaled to controls: 0 for no effect and ±100 for the full control effect; nearly all actives have a fitted effect of over 60% in size
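HEK293 cells stably expressing human Npr1 and cGMP GloSensor pGS-40F, loaded 2 h with 2% GloSensor reagent, given compound 30 min at room temperature. Luminescence read before and 20 min after 0.1 nM hNppA.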
3T3 cytotox: Cytotoxic Profiling in NIH 3T3 Cell Line of Diverse Libraries Using Quantitative High-Throughput Screening | NIH 3T3 viability, CellTiter-Glo ATP luminescence, 48-72 h | Potency, µM (highest dose often 96.7 µM), inactives show at the top dose activity change, negative = cytotoxicity, hits mostly inhibitors | 94,000 compounds, 4.3% hits; also: % is scaled to controls: 0 for no effect and ±100 for the full control effect; nearly all actives have a fitted effect of over 55% in size
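NIH 3T3 cells at 400 cells/well received 23 nL of compound by pintool and were incubated 48 or 72 h at 37 °C. Viability was read as ATP-coupled CellTiter-Glo luminescence.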
HEK293 tox: Cytotoxic Profiling in HEK 293 Cell Line of Diverse Libraries Using Quantitative High-Throughput Screening; 94,000 compounds, 6.6% hits; Potency, µM (series often up to 115 µM), inactives show at the top dose activity change, negative = cytotoxicity, hits mostly inhibitors; HEK 293 viability, ATP luminescence (CellTiter-Glo), 48-72 h; also: % is scaled to controls: 0 for no effect and ±100 for the full control effect; nearly all actives have a fitted effect of over 60% in size
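CellTiter-Glo luminescence (cellular ATP) was read after 48 or 72 hr of compound exposure at 37 degree Celsius. Cells were HEK 293 plated at 250 cells/well.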
SNCA viab count: GF-AFC viability counterscreen for inhibitors of alpha-synuclein gene (SNCA) expression; HEK-293-SNCA-luc viability, GF-AFC fluorescence, 24 h; AID 1671193, 2021; 150,000 compounds, 0.12% hits; Potency, µM (top dose mostly 57.1 µM), without a hit: top-dose activity change, negative = cytotoxicity, actives largely listed as cytotoxic;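 also: 0% = DMSO-treated cells and -100% = medium-only wells without cells; nearly all actives have a fitted effect of over 30% in size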
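Cytotoxicity counterscreen: after 24 h compound treatment of genome-edited SNCA-luciferase HEK-293 cells, live-cell protease substrate GF-AFC read by fluorescence after 30 min; activity scaled between DMSO (0%) and medium-only (-100%), curves Hill-fitted.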
SNCA expr inhib: Primary qHTS assay for inhibitors of alpha-synuclein gene (SNCA) expression. HEK-293 SNCA-luciferase knock-in, luminescence, 24 h. Potency, µM (top dose mostly 57.2 µM), inactives show top-dose activity change, negative = inhibition, hits mostly inhibitors. 140,000 compounds, 0.17% hits;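 also: plate controls were DMSO cells for no effect and cell-free wells for full effect; nearly all actives have a fitted effect of over 45% in size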
Npr1 antag conf: Natriuretic polypeptide receptor (hNpr1) antagonism - Confirmation; shares compounds with NPR1 antag; HEK293 hNpr1 cGMP GloSensor luminescence, ANP-stimulated; Potency, µM (highest dose often 57.6 µM), inactives show at the top dose activity change, negative = inhibition, most hits filed as inhibitors; 1,400 compounds, 76% hits; AID 1347044, 2019; calls by dose curve; also: nearly all actives have a fitted effect of over 70% in size
Npr2 selectivity: Natriuretic polypeptide receptor (hNpr2) antagonism - Subtype selectivity assay | 1,400 compounds, 67% hits | HEK293 hNpr2 GloSensor cGMP luminescence, CNP-stimulated | Potency, µM (titrated, usually from 57.6 µM), without a hit: at the top dose activity change, negative = inhibition, usual class: inhibitors | shares compounds with NPR1 antag; calls by dose curve; also: nearly all actives have a fitted effect of over 70% in size
FLuc counter: Natriuretic polypeptide receptor (hNpr1) antagonism - Confirmation firefly luciferase (FLuc) inhibition counterscreen | shares compounds with NPR1 antag | purified FLuc enzyme, luminescence, Km substrate | Potency, µM (doses to about 57.6 µM), for inactives: at the highest dose activity change, negative = inhibition, actives largely listed as inhibitors | 1,400 compounds, 0.7% hits | AID 1347047, 2019; also: 0% is about no effect
GloSensor ctrl: Natriuretic polypeptide receptor (hNpr1) antagonism - Counterscreen GloSensor control cell line. shares compounds with NPR1 antag. HEK293 GloSensor cGMP, SNP-stimulated, luminescence. Potency, µM (top dose mostly 57.6 µM), for inactives: top-dose activity change, negative = inhibition, usual class: inhibitors. 1,400 compounds, 69% hits. AID 1347051, 2019; calls by dose curve; also: % is scaled to controls: 0 for no effect and ±100 for the full control effect; nearly all actives have a fitted effect of over 70% in size
* marks the source's active call; other numbers are inactive results; i = inactive; ? = inconclusive; nt = not tested or not shown; [ ] = remark or other dose. Only some compounds are listed: those with a hit (about 7.4% of all), similar ones and a draw of the others. Unless noted, calls follow the shape of the dose curve; as a rule, active = well fitted curve in the direction sought with a large enough effect; inconclusive = small, poorly fitted or top-dose-only effect, or another doubt; inactive = no such curve, though single readings can be large; an effect the other way counts as inactive or inconclusive. Potency is read from the fitted curve at half-maximal effect.

SMILES	FLuc inh	NPR1 antag	3T3 cytotox	HEK293 tox	SNCA viab count	SNCA expr inhib	Npr1 antag conf	Npr2 selectivity	FLuc counter	GloSensor ctrl
CCC(=O)N(C1CCOCC1)C1CCN(Cc2ccc(OC)c(OC)c2)CC1	i	-2%	-19%	3%	14%	2%	nt	nt	nt	nt
COc1ccc([C@H]2C[C@@H](O)[C@@H](O)[C@@H]2NCc2ccccc2)cc1	i	?	1%[174 µM]	-23%[172 µM]	-8%[87.6 µM]	-3%[87.6 µM]	nt	nt	nt	nt
Cc1ccccc1-c1cnc2[nH]cc(CC(=O)N3CCOCC3)c2c1	i	2.8µM*	-55%[138 µM]	112µM*	-11%[87.6 µM]	-18%[87.6 µM]	2.8µM*	4.4µM*	-1%[86.2 µM]	2.2µM*
COCCC(=O)N1CCC2(CC1)N(Cc1cccc(F)c1)C(=O)CS2=O (stereo not given)	nt	nt	-8%	0%	11%	-15%	nt	nt	nt	nt
CCc1nc(-c2c3n(c(=O)n(CC(=O)Nc4ccc(C)c(C)c4)c2=O)CCCC3)no1	i	0%	3%	1%	10%	27%	nt	nt	nt	nt
O=C(NCCc1noc(-c2ccncc2)n1)C1CC(=O)N(c2ccc(F)c(Cl)c2)C1 (stereo not given)	i	4%	-10%	-6%	-13%[12.5 µM]	-6%	nt	nt	nt	nt
O=C(Nc1ccc([C@@H](O)[C@H]2COCC(=O)N2Cc2ccccn2)cc1)C1CC1	i	-3%[70.6 µM]	-5%[138 µM]	-2%[172 µM]	1%[87.6 µM]	-6%[87.6 µM]	nt	nt	nt	nt
COc1ccc(CC(=O)N2CCC(Cc3nc(-c4ccccc4)no3)CC2)cc1Cl	i	13µM*	35µM*	?	-14%	?	24µM*	27µM*	2%	24µM*
CN(C(=O)c1ccc2c(c1)NC(C)(COc1cccnc1)CO2)c1ccccc1 (stereo not given)	i	3.2µM*	-37%[138 µM]	?	-17%[87.6 µM]	?	3.5µM*	5µM*	-3%[86.2 µM]	3.1µM*
O=C(Cc1ccsc1)N1CCC(n2cnnc2-c2ccccc2)C1 (stereo not given)	i	-1%	i	2%	9%	3%	nt	nt	nt	nt
COc1ccc(CC(=O)NC2CCN(c3cc(-c4ccc(Cl)cc4)[nH]n3)CC2)cc1OC	i	18µM*	?	40µM*	-26%	-25%	24µM*	22µM*	-1%	24µM*
O=[S+]([O-])(Nc1ccccc1)c1ccc2c(c1)OCCN(Cc1cccnc1)C2	i	22µM*	?	?	-10%[87.6 µM]	-9%[87.6 µM]	40µM*	?	6%[86.2 µM]	40µM*
